# Bioassay records from PubChem BioAssay.
# KinaseGlo FLuc = Counterscreen for Luciferase (Kinase-Glo TM) Inhibition. Kinase-Glo luciferase, ATP luminescence, 8 min. Potency, µM (series often up to 38.3 µM), inactives show at the top dose activity change, negative = inhibition, usual class: inhibitors. 0.28% of 200,000 active; also: nearly all actives have a fitted effect of over 60% in size
#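 Substrate mix (final 50 mM imidazole pH 7.2, 50 mM KCl, 7 mM MgCl2, 10 uM ATP, 0.01% Tween 20, 0.05% BSA) plus pin-tool compound, then Kinase-Glo detection mix; 8 min ambient, luminescence read.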
# Gal4-VP16 FLuc = VP16 counterscreen qHTS for inhibitors of ROR gamma transcriptional activity | Drosophila S2 Gal4-VP16 UAS-luciferase, luminescence, 20 h | Potency, µM (titrated, usually from 53.6 µM), inactives show at the highest dose activity, negative = inhibition, usual class: inhibitors | 3.5% of 310,000 active | AID 2546, 2010;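 also: Gal4-VP16 expression switched on by copper sulfate through the metallothionein promoter; nearly all actives have a fitted effect of over 50% in size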
# RORgamma inh = qHTS for inhibitors of ROR gamma transcriptional activity | Nuclear receptor ROR-gamma (Mus musculus), P51450 | Drosophila S2 Gal4-RORgamma UAS-luciferase reporter, 20 h | 5.4% of 310,000 active | Potency, µM (titrated, usually from 53.6 µM), inactives show at the highest dose activity change, negative = inhibition, usual class: inhibitors; also: nearly all actives have a fitted effect of over 60% in size
# Target sequence (P51450 whole entry, looked up, the tested form may be a part): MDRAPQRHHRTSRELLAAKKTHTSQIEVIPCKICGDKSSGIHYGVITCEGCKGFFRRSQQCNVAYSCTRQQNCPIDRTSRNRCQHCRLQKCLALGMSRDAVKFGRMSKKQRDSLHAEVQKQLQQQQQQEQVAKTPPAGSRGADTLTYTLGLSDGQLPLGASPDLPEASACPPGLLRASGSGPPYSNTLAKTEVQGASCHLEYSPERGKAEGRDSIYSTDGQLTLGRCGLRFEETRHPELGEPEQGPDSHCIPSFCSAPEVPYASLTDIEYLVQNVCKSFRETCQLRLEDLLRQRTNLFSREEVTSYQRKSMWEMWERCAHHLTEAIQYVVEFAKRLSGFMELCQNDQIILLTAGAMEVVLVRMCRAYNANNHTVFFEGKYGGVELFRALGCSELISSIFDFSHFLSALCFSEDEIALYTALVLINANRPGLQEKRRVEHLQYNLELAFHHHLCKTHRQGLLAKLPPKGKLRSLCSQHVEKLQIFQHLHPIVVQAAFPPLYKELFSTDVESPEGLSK
#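 ROR gamma transcriptional activity was tracked as Gal4-UAS luciferase output in stably transfected Drosophila Schneider cells, with compound added 1 hr before 700 uM copper sulfate induction and a 20 hr ambient-temperature incubation.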
# An asterisk follows results filed as active; ? = inconclusive; · = no result given; [ ] = another dose, or the depositor's remark. Sampled rows, rich in hits. Any-hit rate of the full collection: about 6.4%. Calls follow the shape of the dose curve; as a rule, active = well fitted curve in the direction sought with a large enough effect; inconclusive = small, poorly fitted or top-dose-only effect, or another doubt; inactive = no such curve, though single readings can be large; an effect the other way counts as inactive or inconclusive. % is scaled to controls: 0 for no effect and ±100 for the full control effect; potency is read from the fitted curve at half-maximal effect.
SMILES,KinaseGlo FLuc,Gal4-VP16 FLuc,RORgamma inh
COc1cccc2cc(C(=O)NCc3ccc(Cl)cc3)c(=N)oc12,·,?,0.089µM*
Cc1cccc(Cl)c1OCCCCn1ccnc1,1%,19%,16µM*
COc1ccc(/C=N/NC(=S)Nc2cccc(C(=O)O)c2)cc1OC,-1%,-26%,?
CC1CCN(c2ccc(NC(=S)NC(=O)c3ccco3)cc2)CC1,0%,7.1µM*,3.2µM*
FC(F)(F)c1ccccc1NC(=S)NN1CCOCC1,-6%,?,0%
CCN(C(=O)COC(=O)C1CCN(S(=O)(=O)c2cccs2)CC1)c1ccccc1,0%,-3%,2%
CC(C)NC(=O)C(=O)Nc1cc2c3c(c1)C(C)C(=O)N3CCC2 (stereo not drawn),·,-14%,-35%
CC[C@@]1([C@@H]2O[C@@H]([C@H]3O[C@@](O)(CO)[C@H](C)C[C@@H]3C)C[C@@H]2C)CC[C@H]([C@]2(C)CC[C@]3(C[C@H](O)[C@@H](C)[C@@H]([C@@H](C)[C@@H](OC)C(C)C(=O)O)O3)O2)O1 (stereo partly drawn),1%[39.9 µM],-16%,?
CCOC(=O)c1c(-c2ccc(C)o2)csc1NC(=O)COC(=O)c1cccs1,-4%,20µM*,?
Cn1ccnc1/C(=N\NC(=O)c1ccccc1)c1cccc([N+](=O)[O-])c1,-4%,-12%,-86%
CCC(=O)Nc1cc2c3c(c1)CCN3C(=O)CC2,·,5%,-20%
COc1cccc2c1Oc1ncccc1N(C(=O)CCC(=O)NCc1cccc(C)c1)C2,·,?,4%
C[C@@H]1CNCCN1S(=O)(=O)c1cccc2cnccc12,-6%,25µM*,?
FC(F)(F)c1cc(CCN2C(=S)NC[C@@H]2Cc2ccccc2)cc(C(F)(F)F)c1,·,2.8µM*,3.5µM*
Cn1c(=S)c2[nH]c(SCCN3CCCC3)nc2n(C)c1=O,-1%[7.66 µM],?,1µM*
CCC1C(=O)CC2CCN3C(=O)CCC1C23 (stereo not drawn),·,3%,-9%
Cc1cc(Cl)cc2sc(NC(=O)c3ccco3)nc12,·,?,-6%
Cc1ccc(S[C@@H](CCN2CC[C@H](C(C)(C)C)CCC2=O)c2ccccc2)cc1,·,10µM*,-4%
CCCn1c(=S)[nH]c2cc(C(=O)N3CCN(C4CCCCC4)CC3)ccc2c1=O,·,-12%,10µM*
COc1ccc(C2=NS(=O)(=O)N(C)C(C(=O)NCc3cccs3)=C2)cc1OC,·,-5%,13%
COc1ccc2ccccc2c1/C=N/NC(=S)NCCN1CCOCC1,-1%,4.5µM*,4.5µM*
CCOC(=O)N1CCC(N2Cc3cccc(C(=O)Nc4cccc(F)c4)c3C2=O)CC1,1%,-3%,5%
C=C(C)Cn1c(C)cc(C)c(S(=O)(=O)c2cccc(C)c2)c1=O,0%,-3%[10 µM],30%
O=C(O)CCc1nn2c3ccccc3n(CC(=O)c3cccs3)c2nc1=O,-2%,4%,1%
Cc1ccc(C)c(Cn2c3ccccc3c3cnn(CC(=O)NCCCN4CCCCC4)c(=O)c32)c1,·,-19%,-14%
SMILES,KinaseGlo FLuc,Gal4-VP16 FLuc,RORgamma inh
O=c1c2c3c(sc2n2c(=S)[nH]nc2n1-c1ccccc1)CCC3,·,6%,0%
CCOC(=O)c1c(-c2ccc(OC)cc2)csc1/N=C/C1C(=O)CCCC1=O,-2%,?,3.2µM*
Cc1cccc(Cn2cnc3ccccc32)c1,-2%,-23%,?
Cc1ccc(C(=O)NCc2n[nH]c(=S)n2-c2ccccc2)cc1[N+](=O)[O-],0%,-3%,-32%
CCN(CC)CCNC(=O)c1ccc(NC(=O)c2cccc(S(=O)(=O)N3c4ccccc4CC3C)c2)cc1 (stereo not drawn),·,1%,0%
Cc1cccc(C)c1NC(=O)CN1C(=O)NC(C)(CCc2ccccc2)C1=O (stereo not drawn),3%,10%,4%
CC(C)(C)OC(=O)NCCCC[C@H](NC(=O)c1nc[nH]c1C(=O)N1CCN(c2ccccc2)CC1)C(=O)OC(C)(C)C,·,?,13µM*
COc1ccc(-c2cc(C(=O)O)c(C)o2)cc1OC,-26%,0.89µM*,?
Cc1cccc(CCNC(=O)CCc2nnc(CCc3ccccc3)o2)n1,-1%,-8%,2%
Cc1[nH]n(-c2ccccc2)c(=O)c1N=Nc1ccc(F)cc1,·,?,-25%
CCn1c(-c2ccco2)n[nH]c1=S,-1%,?,16µM*
O=C(CN1C(=O)NC2(CCCC2)C1=O)Nc1cc(Cl)ccc1N1CCCCC1,·,-6%,-2%
CCOC(=O)OCC1OC(c2ccccc2)C=CC1Oc1cccc(N(C)C)c1 (stereo not drawn),·,7%[10 µM],17%[10 µM]
COc1ccc(N2CCN(C(=O)c3cccc(Br)c3)CC2)c([N+](=O)[O-])c1,0%,-22%,28%
CC(C)c1ccc(NC(=S)NCc2ccc3c(c2)OCO3)cc1,-3%,?,13µM*
Cc1cccc(NC(=S)N/C(=N/S(=O)(=O)c2ccccc2)c2ccccc2)c1,3%,?,?
Cc1ccnc(N/N=C/c2ccccc2)n1,-25%,?,?
CCn1c(SCC(=O)NC2CC2)nnc1-c1csc(C)c1,·,-3%,-19%
C=C(C)C(=O)/C=C/CCC/C=C/C(=O)OCC,-1%,-1%,-1%
CC12CCC=CC1C(c1ccc(F)c(/C=C/c3ccccc3)c1)N(Cc1ccccc1)C2=O (stereo not drawn),·,-3%,40%
O=C(N/N=C/CCc1ccccc1)c1ccc(CN2c3cccc4cccc(c34)S2(=O)=O)cc1,-2%,?,11µM*
CSc1ncc(OCc2ccccc2)c(=O)[nH]1,·,-8%,-9%
Cc1cc(C)nc(N/N=C/c2ccccc2OCc2ccc(Br)cc2)n1,0%,?,7.1µM*
CCc1cc2cc(C)c(C)cc2nc1SCC(=O)NNC(=O)c1ccco1,-4%,-28%,?
CC(C)C[C@@H](CO)N1CCN(Cc2cccnc2)CCC1=O,·,-26%,-21%
SMILES,KinaseGlo FLuc,Gal4-VP16 FLuc,RORgamma inh
COc1ccc(-c2csc(Nc3ncccc3C)n2)cc1OC,8%,-27%,3.5µM*
CCCn1c(-c2ccc(F)cc2)nc2c(N3CCN(C)CC3)nc(C)nc21,-6%,4%,-32%
O=C(Nc1nnc(-c2ccccc2Cl)o1)c1ccc(S(=O)(=O)N2CCCCCC2)cc1,1%,0.4µM*,0.45µM*
Cc1ccccc1NC(=S)NCc1ccco1,-2%,?,13µM*
CCOC(=O)c1ccc(Nc2ncnc3ccccc23)cc1,3%,3%,?
O=C1CCCCC1c1cccc2ccccc12 (stereo not drawn),·,0%,0%
COc1ccccc1C1=NC(c2ccccc2)CN1c1ccccc1 (stereo not drawn),·,2%,-2%
